# The antibiotic and cytotoxicity screens of Wong et al. (2023)
# The campaign covered roughly 39,000 compounds. About 3,300 (8.5%) were called active. For the sample, actives were picked, then their nearest neighbours and some compounds at random.
# Test system: HepG2
# Test: cytotoxicity call (relative viability < 0.9)
# Conditions: 10 µM
row,SMILES,cytotoxicity call
1,C[C@H]1CN([C@@H](C)CO)S(=O)(=O)c2ccc(-c3ccc(C(=O)N(C)C)cc3)cc2O[C@@H]1CN(C)C(=O)C1CCOCC1,inactive
2,CO[C@@H]1CN(C)C(=O)c2cc(NC(=O)Nc3cccc(Cl)c3)ccc2OC[C@H](C)N(C(=O)Nc2c(C)noc2C)C[C@@H]1C,inactive
3,COCC#Cc1ccc2c(c1)O[C@@H](CN(C)C(=O)c1ccccc1F)[C@@H](C)CN([C@@H](C)CO)S2(=O)=O,inactive
4,C[C@@H]1CN([C@H](C)CO)C(=O)c2cc(NS(=O)(=O)c3ccc(Cl)cc3)ccc2O[C@@H](C)CCCCO[C@H]1CN(C)Cc1ccc(Cl)c(Cl)c1,active
5,C[C@@H]1CN([C@@H](C)CO)C(=O)c2cc(NC(=O)Cc3ccccc3)ccc2O[C@@H](C)CCCCO[C@H]1CN(C)C(=O)C1CCCCC1,inactive
6,C[C@@H]1CN([C@H](C)CO)C(=O)c2cccc(NC(=O)c3nc4ccccc4s3)c2O[C@H]1CN(C)C(=O)Nc1ccc(C(F)(F)F)cc1,inactive
7,CCn1c(=O)c(-c2cc(NC(=O)Nc3ccccc3)c(F)cc2Br)cc2cnc(NC)cc21,active
8,O=C(Nc1ccccc1)Nc1ccccc1,inactive
9,COC(=O)C1C(O)CCC2CN3CCc4c([nH]c5ccccc45)C3CC21.Cl (centres undefined),inactive
10,C[C@H]1CN([C@@H](C)CO)C(=O)c2cccc(NC(=O)c3nc4ccccc4s3)c2O[C@@H]1CN(C)Cc1ccc(Oc2ccccc2)cc1,inactive
11,COc1ccc(NC(=O)N(C)C[C@H]2OCCCC[C@H](C)Oc3ccc(NC(=O)CCC(F)(F)F)cc3C(=O)N([C@@H](C)CO)C[C@@H]2C)cc1,inactive
12,C[C@H](CO)N1C[C@H](C)[C@@H](CN(C)C(=O)c2cccc(F)c2)Oc2cc(-c3ccncc3)ccc2S1(=O)=O,inactive
13,COc1ccc(S(=O)(=O)N(C)C[C@H]2Oc3ccc(NC(=O)Cc4ccccc4)cc3C(=O)N([C@@H](C)CO)C[C@@H]2C)cc1,inactive
14,C[C@@H]1CN([C@@H](C)CO)C(=O)c2cc(NC(=O)CCCN(C)C)ccc2O[C@@H](C)CCCCO[C@@H]1CN(C)S(C)(=O)=O,inactive
15,Cc1noc(C)c1S(=O)(=O)N(C)C[C@H]1OCCCC[C@H](C)Oc2ccc(NC(=O)Nc3cccc4ccccc34)cc2C(=O)N([C@H](C)CO)C[C@H]1C,inactive
16,C[C@@H]1CCCCO[C@H](CN(C)S(=O)(=O)c2ccc(F)cc2)[C@@H](C)CN([C@H](C)CO)C(=O)c2cc(NC(=O)Nc3ccc4c(c3)OCO4)ccc2O1,active
17,COc1ccc([Si](C)(C)[C@@H]2[C@@H](CCO)O[C@]3(C(=O)N(Cc4cccc(N5C(=O)c6cccc7cccc5c67)c4)c4ccccc43)[C@H]2C)cc1,active
18,C[C@@H]1CN([C@@H](C)CO)C(=O)c2cc(NC(=O)CCC(F)(F)F)ccc2O[C@@H]1CN(C)Cc1ccc(-c2ccccc2)cc1,inactive
19,C[C@@H]1CN([C@H](C)CO)C(=O)c2cc(-c3ccc(C(=O)N(C)C)cc3)cnc2O[C@@H]1CN(C)C(=O)CN(C)C,inactive
20,O=CN[C@H](Cc1ccccc1)C(=O)O,inactive
21,C[C@H](CO)N1C[C@H](C)[C@@H](CN(C)C(=O)Nc2cccc3ccccc23)Oc2c(NC(=O)Nc3cccc4ccccc34)cccc2C1=O,inactive
22,C[C@H]1CCCCO[C@H](CN(C)Cc2ccc3c(c2)OCO3)[C@@H](C)CN([C@@H](C)CO)C(=O)c2cc(NC(=O)Nc3ccc(F)cc3)ccc2O1,active

row,SMILES,cytotoxicity call
1,COc1nc2ccc(Br)cc2cc1[C@@H](c1ccccc1)[C@@](O)(CCN(C)C)c1cccc2ccccc12,inactive
2,O=C(CN1CCOCC1)NCC[C@H]1CC[C@@H](NS(=O)(=O)c2ccc(F)cc2)[C@H](CO)O1,inactive
3,COC1=CC(=O)CC(C)C12Oc1c(Cl)c(OC)cc(OC)c1C2=O (centres undefined),active
4,Cc1noc(C)c1NC(=O)Nc1ccc2c(c1)C(=O)N([C@H](C)CO)C[C@@H](C)[C@H](CN(C)C(=O)Nc1ccc(C(F)(F)F)cc1)OCCCC[C@@H](C)O2,inactive
5,CCS(=O)(=O)N1C[C@]2(CCN(CC2)S(=O)(=O)c2cn(cn2)C)c2c([nH]c3cc(ccc23)OC)[C@@H]1CO,inactive
6,CO[C@H]1CN(C)C(=O)c2ccc(NS(C)(=O)=O)cc2OC[C@@H](C)N(C(=O)CN(C)C)C[C@H]1C,inactive
7,C[C@@H]1CN([C@@H](C)CO)C(=O)c2cc(NC(=O)Nc3cccc4ccccc34)ccc2O[C@@H](C)CCCCO[C@H]1CN(C)C(=O)NC1CCCCC1,inactive
8,Cc1ccc(S(=O)(=O)N(C)C[C@@H]2OCCCC[C@H](C)Oc3ccc(NS(=O)(=O)c4ccc(F)cc4)cc3C(=O)N([C@H](C)CO)C[C@@H]2C)cc1,active
9,C[C@H](CO)N1C[C@H](C)[C@H](CN(C)Cc2cccc(C(F)(F)F)c2)Oc2ncc(-c3cccc(C(F)(F)F)c3)cc2C1=O,inactive
10,CCCCC[C@@H](C)N,inactive
11,C[C@@H]1CN([C@H](C)CO)C(=O)c2cccc(NS(=O)(=O)c3cn(C)cn3)c2O[C@@H]1CN(C)C(=O)Nc1ccc(F)cc1,inactive
12,Cc1ccc(S(=O)(=O)Nc2cccc3c2O[C@H](CN(C)S(=O)(=O)c2cccs2)[C@H](C)CN([C@H](C)CO)C3=O)cc1,inactive
13,C[C@@H]1CN([C@@H](C)CO)C(=O)c2cccc(NS(=O)(=O)c3ccc(Cl)cc3)c2O[C@@H]1CN(C)Cc1ccc(C(F)(F)F)cc1,active
14,C[C@@H]1CN([C@H](C)CO)C(=O)c2cccc(NS(=O)(=O)c3ccc(F)cc3)c2O[C@H]1CN(C)S(=O)(=O)c1cn(C)cn1,inactive
15,CN(C)C(=O)c1ccc(-c2ccc3n(c2=O)C[C@@H]2[C@@H](CO)[C@H](C(=O)NCCc4ccccc4)N[C@H]32)cc1,inactive
16,Cc1cc(C(F)(F)F)cc(Cl)n1,inactive
17,O=C(C[C@H]1C[C@H]2c3cc(NC(=O)c4ccc5c(c4)OCO5)ccc3O[C@H]2[C@H](CO)O1)NCc1cccnc1,inactive
18,Cc1ccc(-c2ccc3c(c2)O[C@@H](CN(C)C(=O)Nc2ccc(C(F)(F)F)cc2)[C@@H](C)CN([C@@H](C)CO)S3(=O)=O)cc1,inactive
19,Cc1noc(C)c1S(=O)(=O)N(C)C[C@@H]1OCCCC[C@H](C)Oc2ccc(NC(=O)Nc3ccc(C(F)(F)F)cc3)cc2C(=O)N([C@H](C)CO)C[C@@H]1C,active
20,C[C@H](CO)N1C[C@H](C)[C@H](CN(C)S(=O)(=O)c2ccccc2)OCCCC[C@H](C)Oc2ccc(NC(=O)Nc3ccc(C(F)(F)F)cc3)cc2C1=O,inactive
21,C[C@H]1CN([C@@H](C)CO)C(=O)Cc2cc(NC(=O)CCN3CCOCC3)ccc2O[C@H]1CN(C)Cc1ccc2c(c1)OCO2,inactive
22,C[C@H]1CN([C@@H](C)CO)C(=O)Cc2cc(NC(=O)NC3CCCCC3)ccc2O[C@H]1CN(C)Cc1ccc(Oc2ccccc2)cc1,active

row,SMILES,cytotoxicity call
1,C[C@@H]1CN([C@@H](C)CO)C(=O)c2cc(NC(=O)CCN3CCOCC3)ccc2O[C@@H]1CN(C)S(=O)(=O)c1ccccc1,inactive
2,O=[N+]([O-])c1ccc2nc(CO)[nH]c2c1,inactive
3,C[C@@H]1CCCCO[C@H](CN(C)Cc2ccc(Cl)c(Cl)c2)[C@@H](C)CN([C@H](C)CO)C(=O)c2cc(NC(=O)c3ccccc3)ccc2O1,inactive
4,NCC[C@H]1CC[C@H](NC(=O)Cc2ccncc2)[C@@H](CO)O1,inactive
5,C=CCC[C@H](Cc1ccc(F)cc1)C(=O)O[C@H](CNC(=O)[C@@H](CC=C)CC(=O)N(CCO)Cc1ccccc1)c1ccccc1,inactive
6,C[C@@H]1CN([C@H](C)CO)C(=O)c2cc(NC(=O)C3CCCCC3)ccc2O[C@@H](C)CCCCO[C@@H]1CN(C)Cc1ccc(C(=O)O)cc1,inactive
7,C[C@@H]1CN([C@H](C)CO)C(=O)Cc2cc(NC(=O)Nc3ccc(C(F)(F)F)cc3)ccc2O[C@@H]1CN(C)Cc1ccc(C(=O)O)cc1,inactive
8,O=C(C[C@H]1C[C@H]2c3cc(NC(=O)Cc4ccncc4)ccc3O[C@H]2[C@@H](CO)O1)NCc1cc(F)ccc1F,inactive
9,C[C@H]1CN([C@@H](C)CO)C(=O)c2cc(NS(=O)(=O)c3ccc(F)cc3)ccc2O[C@H]1CN(C)C(=O)Nc1cccc2ccccc12,inactive
10,COc1ccccc1S(=O)(=O)N(C)C[C@H]1Oc2cc(C#CCC(C)C)ccc2S(=O)(=O)N([C@@H](C)CO)C[C@H]1C,active
11,COc1ccc(S(=O)(=O)Nc2ccc3c(c2)C(=O)N([C@@H](C)CO)C[C@@H](C)[C@H](CN(C)Cc2ccc(Cl)c(Cl)c2)O3)cc1,active
12,C[C@H]1CCCCO[C@H](CN(C)S(=O)(=O)c2ccc(Cl)cc2)[C@@H](C)CN([C@@H](C)CO)C(=O)c2cc(NC(=O)Nc3ccc(F)cc3)ccc2O1,inactive
13,Nc1ccc(-c2ccco2)cc1,inactive
14,C[C@@H]1CCCCO[C@@H](CN(C)C(=O)Nc2cccc3ccccc23)[C@@H](C)CN([C@H](C)CO)C(=O)c2cc(NC(=O)Nc3ccc(C(F)(F)F)cc3)ccc2O1,inactive
15,CN1C(=O)c2cc(NC(=O)Cc3cccs3)ccc2OC[C@H]2O[C@H](CC(=O)NCCCN3CCOCC3)CC[C@H]21,inactive
16,COc1ccc(NC(=O)N(C)C[C@H]2OCCCC[C@H](C)Oc3ccc(NC(=O)C4CCCCC4)cc3C(=O)N([C@@H](C)CO)C[C@@H]2C)cc1,inactive
17,C[C@@H]1CCCCO[C@H](CN(C)C(=O)Nc2ccc(C(F)(F)F)cc2)[C@H](C)CN([C@H](C)CO)C(=O)c2cc(NC(=O)Nc3ccc(F)cc3)ccc2O1,inactive
18,C[C@@H]1CN([C@H](C)CO)C(=O)c2cc(NS(=O)(=O)c3cccs3)ccc2O[C@@H]1CN(C)Cc1ccncc1,inactive
19,Cc1csc2sc(/C=N/Cc3cccs3)c(C)c12,active
20,C[C@@H]1CN([C@H](C)CO)C(=O)c2c(c3ccccc3n2C)-c2ccccc2CO[C@@H]1CN(C)Cc1ccccc1,active
